# Data from ChEMBL document CHEMBL3988442, “University of Dundee, Small-Polar-MMV Screening Library” (2021).
# For some of these results: Potency and affinity values are given separately.
# Key:
# Set-up in all cases: scale not given: direction of the effect not stated beside the values
# [1] = biological target: Protein translocase subunit SecA (Escherichia coli (strain K12)) (UniProt P10408); assay: Assay to Identify E. coli SecA ATPase Inhibitors; assay type: functional; settings: 30 µM
# [2] = biological target: T1, Ubiquitin-activating enzyme e1, putative (Leishmania donovani (strain BPK282A1)) (UniProt E9BSI1); assay: Leishmania donovani Ubiquitin Activating Enzyme (LdE1); assay type: functional; settings: 30 µM
# T1 sequence (whole entry): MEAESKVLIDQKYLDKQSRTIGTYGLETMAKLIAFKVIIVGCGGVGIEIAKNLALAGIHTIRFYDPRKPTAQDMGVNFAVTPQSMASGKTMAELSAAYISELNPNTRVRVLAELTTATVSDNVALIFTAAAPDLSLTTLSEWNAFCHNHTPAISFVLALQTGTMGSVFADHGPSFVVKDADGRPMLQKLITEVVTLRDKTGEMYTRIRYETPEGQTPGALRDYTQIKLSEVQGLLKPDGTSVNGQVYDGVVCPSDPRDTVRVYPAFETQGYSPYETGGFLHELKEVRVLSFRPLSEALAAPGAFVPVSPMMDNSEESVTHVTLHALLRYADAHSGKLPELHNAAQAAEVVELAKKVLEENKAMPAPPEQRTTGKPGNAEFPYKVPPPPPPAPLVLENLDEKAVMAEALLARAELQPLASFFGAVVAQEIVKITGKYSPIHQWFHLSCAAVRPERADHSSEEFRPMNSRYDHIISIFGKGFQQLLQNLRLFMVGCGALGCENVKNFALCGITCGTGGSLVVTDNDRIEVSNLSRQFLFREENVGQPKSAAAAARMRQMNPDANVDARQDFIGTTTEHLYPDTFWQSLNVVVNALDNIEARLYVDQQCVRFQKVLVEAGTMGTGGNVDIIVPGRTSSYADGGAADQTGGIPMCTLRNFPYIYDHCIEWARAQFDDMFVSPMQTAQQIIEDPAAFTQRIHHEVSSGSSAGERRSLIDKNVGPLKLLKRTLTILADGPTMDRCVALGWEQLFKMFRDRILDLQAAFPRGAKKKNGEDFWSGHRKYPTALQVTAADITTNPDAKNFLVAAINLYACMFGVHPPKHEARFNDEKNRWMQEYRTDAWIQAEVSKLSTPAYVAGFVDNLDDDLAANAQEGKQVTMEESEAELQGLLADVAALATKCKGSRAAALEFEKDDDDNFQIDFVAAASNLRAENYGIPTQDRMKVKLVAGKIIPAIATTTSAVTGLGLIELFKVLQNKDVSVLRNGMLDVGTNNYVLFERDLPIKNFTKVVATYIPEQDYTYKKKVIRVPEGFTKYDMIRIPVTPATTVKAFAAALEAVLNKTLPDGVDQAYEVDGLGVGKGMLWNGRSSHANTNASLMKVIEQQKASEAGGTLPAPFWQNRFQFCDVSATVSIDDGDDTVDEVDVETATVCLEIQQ
# [3] = biological target: AMP-activated protein kinase, AMPK (Homo sapiens) (UniProt P54646+O43741+P54619+Q9UGJ0+Q9Y478+Q13131+Q9UGI9); assay: AMP-dependent Kinase enzyme assay. An in vitro enzyme assay that detects ADP turnover that is directly proportional to AMPK activity. This uses naive AMPK that is activated during the assay with MK-8722; assay type: functional; settings: 30 µM
# [4] = biological target: Sialic acid-binding Ig-like lectin 9 (Homo sapiens) (UniProt Q9Y336); assay: Hs-Siglec9 ALPHAscreen SOP 20170721; settings: 10 µM
# Trypanosoma cruzi = assay: Trypanosoma cruzi phosphomannomutase and mannose-1-phosphate guanylyltransferase assay; assay type: functional; settings: 10 µM
# [5] = biological target: T2, Arginase-2, mitochondrial (Homo sapiens) (UniProt P78540); assay: in vitro enzyme assay to detect the production of urea directly proportional to the activity of Arginase II; assay type: functional; settings: 33.3 µM; further: in the data most compounds retested in dose-response had high values
# T2 sequence (whole entry): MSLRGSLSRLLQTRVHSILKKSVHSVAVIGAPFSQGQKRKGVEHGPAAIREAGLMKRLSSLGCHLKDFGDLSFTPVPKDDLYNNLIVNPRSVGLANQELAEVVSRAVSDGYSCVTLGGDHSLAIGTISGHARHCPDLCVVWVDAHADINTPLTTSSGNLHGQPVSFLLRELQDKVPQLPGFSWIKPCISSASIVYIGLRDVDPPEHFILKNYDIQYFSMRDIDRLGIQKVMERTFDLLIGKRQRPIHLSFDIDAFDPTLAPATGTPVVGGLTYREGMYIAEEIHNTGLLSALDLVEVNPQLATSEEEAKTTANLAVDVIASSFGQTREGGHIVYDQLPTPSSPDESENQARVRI
# [6] = biological target: T3, Proteasome subunit beta (Trypanosoma cruzi) (UniProt O96673); assay: Trypanosoma cruzi proteasome chymotrypsin-like activity (TcProtChymo) assay.; further: in the data most compounds retested in dose-response had high values; assay type: functional; settings: 9.37 µM
# T3 sequence (whole entry): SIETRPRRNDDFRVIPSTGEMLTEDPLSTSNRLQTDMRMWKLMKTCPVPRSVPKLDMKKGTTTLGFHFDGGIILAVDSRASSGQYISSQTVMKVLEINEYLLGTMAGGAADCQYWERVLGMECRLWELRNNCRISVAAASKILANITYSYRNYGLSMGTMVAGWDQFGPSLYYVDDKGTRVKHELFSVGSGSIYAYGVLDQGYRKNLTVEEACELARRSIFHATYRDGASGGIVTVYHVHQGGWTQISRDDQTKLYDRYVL
# Homo sapiens = organism: Homo sapiens; assay: To identify inhibition of the IFN signalling (Jak-Stat) pathway via expression of an eGFP reporter gene under the control of an IFN-stimulated response element (ISRE) containing MxA promoter.; assay type: functional; settings: 30 µM
# [7] = biological target: T4, Tyrosyl-tRNA synthetase, putative (Trypanosoma cruzi (strain CL Brener)) (UniProt Q4DSP6); assay: Trypanosoma cruzi tyrosyl tRNA synthetase (TcYRS) _High Tyrosine SOP; assay type: functional; settings: 30 µM; further: in the data most compounds retested in dose-response had high values
# T4 sequence (whole entry): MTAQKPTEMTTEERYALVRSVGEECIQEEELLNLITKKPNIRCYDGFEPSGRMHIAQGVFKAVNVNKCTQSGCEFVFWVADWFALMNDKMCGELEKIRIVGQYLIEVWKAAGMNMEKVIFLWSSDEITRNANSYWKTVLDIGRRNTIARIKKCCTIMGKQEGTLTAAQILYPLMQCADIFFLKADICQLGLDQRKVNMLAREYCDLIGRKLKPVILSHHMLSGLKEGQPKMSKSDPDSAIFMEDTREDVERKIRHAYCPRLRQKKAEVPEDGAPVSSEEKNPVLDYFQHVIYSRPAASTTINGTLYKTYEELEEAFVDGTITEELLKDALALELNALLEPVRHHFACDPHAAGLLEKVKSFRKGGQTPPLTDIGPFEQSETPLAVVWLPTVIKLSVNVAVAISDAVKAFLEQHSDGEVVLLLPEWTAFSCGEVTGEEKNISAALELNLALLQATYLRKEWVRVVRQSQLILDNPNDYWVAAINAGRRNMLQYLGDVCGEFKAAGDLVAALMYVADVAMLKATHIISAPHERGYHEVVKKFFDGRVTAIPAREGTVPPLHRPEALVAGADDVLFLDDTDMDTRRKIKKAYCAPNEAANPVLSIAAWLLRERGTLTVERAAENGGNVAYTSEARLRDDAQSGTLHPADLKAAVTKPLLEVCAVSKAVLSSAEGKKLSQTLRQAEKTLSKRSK
# [8] = biological target: T4, Tyrosyl-tRNA synthetase, putative (Trypanosoma cruzi (strain CL Brener)); assay: Trypanosoma cruzi tyrosyl tRNA synthetase (TcYRS) SOP; assay type: functional; settings: 30 µM
# [9] = biological target: Chromo domain-containing protein 1 (Saccharomyces cerevisiae (strain ATCC 204508 / S288c) (Baker's yeast)) (UniProt P32657); assay: ScCHD-1 Enzyme Inhibition Assay; assay type: functional; settings: 30 µM; further: in the data most compounds retested in dose-response had high values
# Chain of Chromo domain-containing protein 1 (Saccharomyces cerevisiae (strain ATCC 204508 / S288c) (Baker's yeast)) (P32657 whole entry, the tested form may be a part): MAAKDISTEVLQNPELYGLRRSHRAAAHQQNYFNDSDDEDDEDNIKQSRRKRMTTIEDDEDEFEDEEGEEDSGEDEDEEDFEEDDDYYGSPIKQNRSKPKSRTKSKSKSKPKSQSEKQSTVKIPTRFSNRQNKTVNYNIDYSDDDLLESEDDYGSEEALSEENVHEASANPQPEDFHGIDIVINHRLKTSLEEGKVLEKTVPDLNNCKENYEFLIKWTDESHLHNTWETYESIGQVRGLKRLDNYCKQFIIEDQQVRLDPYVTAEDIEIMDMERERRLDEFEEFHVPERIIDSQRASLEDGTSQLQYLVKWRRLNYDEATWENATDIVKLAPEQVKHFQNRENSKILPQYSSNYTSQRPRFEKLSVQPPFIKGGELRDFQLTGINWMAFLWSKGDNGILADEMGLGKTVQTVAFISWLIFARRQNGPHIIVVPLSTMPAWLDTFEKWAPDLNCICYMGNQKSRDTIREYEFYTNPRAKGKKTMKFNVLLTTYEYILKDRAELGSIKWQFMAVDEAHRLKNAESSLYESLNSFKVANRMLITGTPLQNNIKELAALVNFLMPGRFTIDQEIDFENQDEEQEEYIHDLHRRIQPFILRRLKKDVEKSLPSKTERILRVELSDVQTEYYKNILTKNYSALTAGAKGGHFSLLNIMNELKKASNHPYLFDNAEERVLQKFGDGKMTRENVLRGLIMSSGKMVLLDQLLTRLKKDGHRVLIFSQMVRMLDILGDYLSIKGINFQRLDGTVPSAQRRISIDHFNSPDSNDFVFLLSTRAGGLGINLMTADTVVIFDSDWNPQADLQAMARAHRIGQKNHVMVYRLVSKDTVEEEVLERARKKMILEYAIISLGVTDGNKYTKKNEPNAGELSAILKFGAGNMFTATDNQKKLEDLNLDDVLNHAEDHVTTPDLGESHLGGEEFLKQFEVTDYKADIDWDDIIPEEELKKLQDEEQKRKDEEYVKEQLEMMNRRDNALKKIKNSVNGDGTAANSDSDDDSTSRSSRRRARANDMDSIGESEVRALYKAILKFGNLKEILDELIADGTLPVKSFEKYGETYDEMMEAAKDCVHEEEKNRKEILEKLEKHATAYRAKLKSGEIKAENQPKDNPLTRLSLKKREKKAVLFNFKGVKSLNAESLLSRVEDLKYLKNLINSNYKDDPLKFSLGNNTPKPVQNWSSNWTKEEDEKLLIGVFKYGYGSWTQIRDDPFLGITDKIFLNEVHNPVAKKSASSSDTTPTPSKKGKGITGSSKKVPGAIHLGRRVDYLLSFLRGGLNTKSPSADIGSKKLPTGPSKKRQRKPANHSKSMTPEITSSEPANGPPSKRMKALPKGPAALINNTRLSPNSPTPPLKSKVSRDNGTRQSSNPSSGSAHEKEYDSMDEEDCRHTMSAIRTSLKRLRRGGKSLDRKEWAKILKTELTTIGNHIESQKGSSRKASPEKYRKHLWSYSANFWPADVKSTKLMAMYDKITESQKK
# Chain of Protein translocase subunit SecA (Escherichia coli (strain K12)) (P10408 whole entry): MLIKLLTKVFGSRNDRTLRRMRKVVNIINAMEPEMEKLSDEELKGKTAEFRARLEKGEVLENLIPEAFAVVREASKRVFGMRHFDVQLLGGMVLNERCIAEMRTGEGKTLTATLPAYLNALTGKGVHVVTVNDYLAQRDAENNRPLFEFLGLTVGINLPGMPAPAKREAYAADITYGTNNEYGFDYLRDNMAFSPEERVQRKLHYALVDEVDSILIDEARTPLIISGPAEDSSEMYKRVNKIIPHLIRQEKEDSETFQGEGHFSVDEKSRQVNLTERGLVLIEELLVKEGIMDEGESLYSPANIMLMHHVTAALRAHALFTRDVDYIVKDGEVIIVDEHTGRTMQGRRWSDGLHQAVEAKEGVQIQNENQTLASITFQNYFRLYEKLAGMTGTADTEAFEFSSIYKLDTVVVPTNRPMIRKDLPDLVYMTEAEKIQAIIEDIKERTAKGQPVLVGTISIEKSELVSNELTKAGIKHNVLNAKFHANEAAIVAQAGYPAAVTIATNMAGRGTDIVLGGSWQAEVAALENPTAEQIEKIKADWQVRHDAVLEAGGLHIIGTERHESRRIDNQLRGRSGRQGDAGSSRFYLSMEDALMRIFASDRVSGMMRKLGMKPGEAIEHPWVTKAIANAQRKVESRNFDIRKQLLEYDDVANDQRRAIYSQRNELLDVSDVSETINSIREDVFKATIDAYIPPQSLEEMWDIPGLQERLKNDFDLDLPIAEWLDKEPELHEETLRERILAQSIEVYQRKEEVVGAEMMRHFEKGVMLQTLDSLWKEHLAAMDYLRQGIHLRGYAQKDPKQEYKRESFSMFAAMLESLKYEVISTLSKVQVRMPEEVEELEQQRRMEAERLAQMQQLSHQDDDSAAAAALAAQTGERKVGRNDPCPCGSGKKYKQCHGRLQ
# Chain of Sialic acid-binding Ig-like lectin 9 (Homo sapiens) (Q9Y336 whole entry): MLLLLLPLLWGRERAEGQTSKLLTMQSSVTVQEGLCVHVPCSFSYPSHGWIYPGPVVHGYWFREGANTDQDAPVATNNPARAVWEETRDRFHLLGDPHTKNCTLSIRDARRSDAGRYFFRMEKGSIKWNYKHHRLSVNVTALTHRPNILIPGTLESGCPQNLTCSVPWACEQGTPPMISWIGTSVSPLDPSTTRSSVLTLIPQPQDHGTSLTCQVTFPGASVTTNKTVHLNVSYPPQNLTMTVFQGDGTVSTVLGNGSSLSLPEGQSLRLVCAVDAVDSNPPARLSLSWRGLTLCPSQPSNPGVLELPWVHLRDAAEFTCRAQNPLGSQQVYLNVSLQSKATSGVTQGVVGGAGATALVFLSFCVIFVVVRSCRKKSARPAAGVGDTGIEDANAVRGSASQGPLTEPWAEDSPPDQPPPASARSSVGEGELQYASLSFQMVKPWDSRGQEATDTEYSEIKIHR
Structure (SMILES),Percent Effect [1] [%],Percent Effect [2] [%],Percent Effect [3] [%],Percent Effect [4] [%],Percent Effect (Trypanosoma cruzi) [%],Percent Effect [5] [%],Percent Effect [6] [%],Percent Effect (Homo sapiens) [%],Percent Effect [7] [%],Percent Effect [8] [%],Percent Effect [9] [%]
Cc1cc(C)n(CC(=O)N2CCC(NS(=O)(=O)c3ccccc3)CC2)n1,-0.375,13.2,4.71,6.53,-1.32,0.383,4.84,15.1,1.47,7.32,-3.29
Cc1nn(C)cc1CNC(=O)c1cn(CCC2CCCCN2)nn1 (configuration not stated),-3.59,2.67,-4.65,9.99,9.64,-1.04,20.9,-18.7,6.01,16.1,-3.7
O=c1ccc2c(n1CCN1CCCC1)CCN(Cc1ccoc1)CC2,-1.68,8.22,-4.13,13.3,7.94,-9.58,10.7,19.6,8.33,13.6,-2.06
O=C1CC2(CCN(CC3CC3)C2)CN1c1cccc(F)c1 (configuration not stated),-0.129,10.8,-7.34,0.348,-3.81,1.24,4.38,-6.1,3.23,11.1,-0.923
Cc1nc(-c2ccc(Cl)s2)sc1C(=O)NCCS(N)(=O)=O,-5.36,10.8,20,14.1,-1.95,2.4,9.34,6.3,5.94,13.4,0.478
CC1=NN(c2ccc(C(=O)N3CCCC(n4ccnc4)C3)cc2)CC1 (configuration not stated),-5.1,10.1,-5.15,0.444,9.35,-1.9,-1.06,15.8,10.3,16.5,-6.17
O=c1oc(-c2cccs2)nn1CC(O)c1ccccc1 (configuration not stated),-3.18,8,-5.55,2.71,0.292,-27.6,5.58,7.94,10.4,16.1,-4.32
O=C(NCC(O)c1ccccc1Cl)c1cccc(-n2cnnn2)c1 (configuration not stated),-1.49,11,-3.34,14.3,1.18,1.36,14.2,24.8,3.23,7.5,98.6
COc1cc(N2C[C@@H]3COC[C@]3(COc3cccnc3)C2)ncn1,-4.12,16.2,3.02,-8.65,5.38,-2.87,18.4,21.1,2.16,12.8,-1.83
Cc1ccc(C2CSCCN2C(=O)c2ccsc2)o1 (configuration not stated),-7.12,8.11,5.16,3.24,-1.66,4.22,8.15,-0.446,1.07,6.17,-3.21
NCc1cnn(-c2ccccc2C(=O)NCc2ccncc2)c1,-3.81,6.76,13.5,-2.83,-2.96,-0.232,6.08,6.53,3.23,11.7,-5.06
Cc1cc(=O)n(CC(=O)Nc2ccc(C(N)=O)cc2)nc1C,-0.496,0,-2.6,15.7,3.67,0.952,11.6,4.44,1.59,9.76,-0.0727
Cc1ccc(NC2CCN(C(=O)Cc3cccc(F)c3)CC2)nn1,-1.31,21.6,-15.1,7.97,7.83,-12,6.67,6.31,9.36,28.4,-10.9
CN(C)CCNC(=O)c1cc(-c2cnc(N3CCCC3)nc2)cn1C,-6.55,5.33,9.86,-3.71,-0.197,-1.17,0.0881,45.6,0,-6.41,-10.7
COc1ccc(NC(=O)CNc2ccc(Br)cc2F)cc1,-3.43,5.26,9.89,2.32,-0.487,0,17.7,39.2,-14.9,-13,-4.78
NC(=O)c1cnn2c1NCC(CNCCc1ccco1)C2 (configuration not stated),-1.64,2.63,2.04,-0.712,-5.26,3.45,8.86,7.72,2.45,7.32,-1.74
Cc1cc(C)c(CNC(=O)N2CCCC2C(N)=O)c(=O)[nH]1 (configuration not stated),-3.77,6.33,7.27,3.83,-1.95,1.5,23.5,11.6,5.21,12.7,-14.7
